Compound activity: PubChem BioAssay, National Center for Advancing Translational Sciences (NCATS)
Compounds with a hit are over-represented: about 2.8% of the library has one in this group of screens.
KDM5B inhibitor: Primary screen for KDM5B Histone Demethylases FDH-coupled qHTS | Lysine-specific demethylase 5B (Homo sapiens), Q9UGL1 | KDM5B demethylase, FDH-coupled NADH fluorescence (FDH is formaldehyde dehydrogenase) | Potency, µM (series often up to 57.7 µM), usual class: inhibitors | actives 2.6% (n = 220,000) | AID 1347165, 2019; note: nearly all actives have a fitted effect of over 70% in size
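Coupled FDH/NAD⁺ fluorescence readout. KDM5BΔAP 200 nM final; compound titration, 10 min RT preincubation; substrate mix 12.5 µM H3K4me3, 25 µM 2-OG, 50 µM Fe(II), 100 µM ascorbate, 0.25 mM NAD⁺, 0.25 U/mL FDH; ΔRFU over 30 min.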
IP6K1 inh: Primary qHTS assay for small molecule inhibitors of Inositol hexaphosphate kinase 1 (IP6K1) | Inositol hexakisphosphate kinase 1 (Homo sapiens), Q92551 | IP6K1 kinase, ADP-Glo luminescence, 2 h; hits give low values | activity change, % (series mostly up to about 58 µM) | actives 0.81% (n = 140,000) | AID 1645851, 2021; in the data active = activity change below about -25%
Target sequence (Q92551 whole entry, looked up): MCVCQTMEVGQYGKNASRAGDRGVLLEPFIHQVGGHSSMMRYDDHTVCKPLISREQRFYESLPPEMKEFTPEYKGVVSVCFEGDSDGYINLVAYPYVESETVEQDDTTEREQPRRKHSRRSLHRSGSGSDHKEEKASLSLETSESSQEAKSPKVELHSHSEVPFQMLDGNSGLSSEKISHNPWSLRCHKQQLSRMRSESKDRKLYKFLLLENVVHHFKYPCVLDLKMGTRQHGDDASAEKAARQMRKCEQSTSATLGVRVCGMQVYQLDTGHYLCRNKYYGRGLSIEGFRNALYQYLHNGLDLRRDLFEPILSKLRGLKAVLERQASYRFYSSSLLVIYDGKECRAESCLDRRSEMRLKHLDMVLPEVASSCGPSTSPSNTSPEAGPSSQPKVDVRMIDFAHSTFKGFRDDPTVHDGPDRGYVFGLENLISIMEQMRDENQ
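ADP-Glo luminescence measures ADP made by human IP6K1 during a 2 h RT reaction with ATP/IP6 (mix at 1.3 mM/130 uM); top library doses 57.5 and 19.1 uM final.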
SNCA viab count: GF-AFC viability counterscreen for inhibitors of alpha-synuclein gene (SNCA) expression; HEK-293-SNCA-luc viability, GF-AFC fluorescence, 24 h; Potency, µM (top dose mostly 57.1 µM), most hits filed as cytotoxic; actives 0.12% (n = 150,000); note: nearly all actives have a fitted effect of over 30% in size
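Cytotoxicity counterscreen: after 24 h compound treatment of genome-edited SNCA-luciferase HEK-293 cells, live-cell protease substrate GF-AFC read by fluorescence after 30 min; activity scaled between DMSO (0%) and medium-only (-100%), curves Hill-fitted.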
SNCA expr inhib: Primary qHTS assay for inhibitors of alpha-synuclein gene (SNCA) expression. HEK-293 SNCA-luciferase knock-in, luminescence, 24 h. Potency, µM (doses to about 57.2 µM), hits mostly inhibitors. actives 0.17% (n = 140,000). AID 1671194, 2021; note: nearly all actives have a fitted effect of over 45% in size
Large screens that a line does not name were inactive. Unless noted, calls come from the whole dose curve; as a rule, active = well fitted curve in the direction sought with a large enough effect; inconclusive = small, poorly fitted or top-dose-only effect, or another doubt; inactive = no such curve, though single readings can be large; an effect the other way counts as inactive or inconclusive.

CC(C)c1noc(-c2cccn3c(CNC(=O)c4cccc(F)c4)nnc23)n1	KDM5B inhibitor 25.1µM
CCc1noc(-c2cccn3c(CNC(=O)c4ccc(F)cc4Cl)nnc23)n1	KDM5B inhibitor inconclusive
CCn1c(Cn2ccc3ccccc3c2=O)nnc1C1CC(N)C1 (configuration not stated)	none
CC(C)N1CC[C@H](c2nnc(-c3cccnc3)o2)C1	KDM5B inhibitor inconclusive
Cc1noc(NS(=O)(=O)c2ccc(NC(=O)C(CC(C)C)N3C(=O)c4ccccc4C3=O)cc2)c1C (configuration not stated)	none (no result: IP6K1 inh, SNCA viab count, SNCA expr inhib)
CN(C)C(=O)c1ccc(-c2nc(N3CCOCC3)c3ccccc3n2)cc1	none (no result: KDM5B inhibitor, IP6K1 inh)
CCN(CC)C(=O)c1cc2c(s1)CCC(C(=O)N1CCN(c3ccccc3)CC1)C2 (configuration not stated)	none
COc1ccc(C(=O)NCc2nnc3c(-c4nc(C5CC5)no4)cccn23)c(C)c1	SNCA expr inhib inconclusive
COc1cccc(CC(=O)NC2CCN(c3cc(-c4cccs4)[nH]n3)C2)c1 (configuration not stated)	KDM5B inhibitor 28µM
Cc1ncc(-c2c(-c3ccccc3)ncn2CC(c2ccco2)N2CCCC2)[nH]1 (configuration not stated)	KDM5B inhibitor 25µM
COc1ccc(-c2ccnc(N[C@H]3CO[C@H]4[C@@H]3OC[C@@H]4NS(=O)(=O)c3ccc(NC(C)=O)cc3)n2)cc1	KDM5B inhibitor inconclusive
CC(C)n1nc(C(=O)NCCCN2CCCC2=O)c2ccccc2c1=O	none (no result: IP6K1 inh, SNCA viab count, SNCA expr inhib)
O=C1NC2(CCCN(Cc3ccccc3C(F)(F)F)C2)COc2ccccc21 (configuration not stated)	KDM5B inhibitor 35µM
CCOc1ccc(C(=O)c2c(N)c(-c3nc(-c4ccc(OCC)cc4)cs3)c3ccccn23)cc1	none
O=C(O)c1ccc(-c2ccc(N3CCCCCC3)nc2)cc1	KDM5B inhibitor inconclusive
Cc1ccc(-c2cnc(SCC(=O)Nc3cc(F)ccc3C)o2)cc1C	none (no result: IP6K1 inh, SNCA viab count, SNCA expr inhib)
Cc1ccc(S(=O)(=O)c2nc(-c3cccs3)oc2SC(C)C)cc1	KDM5B inhibitor inconclusive
CCOCCn1cc(C2CCN(S(=O)(=O)c3cccc(Cl)c3C)CC2)c2ccccc21	KDM5B inhibitor 28µM
Cn1cnc(C(=O)N[C@@H]2CN(c3ncccn3)C[C@H]2CO)c1	KDM5B inhibitor 28.2µM
COc1ccccc1N1CCCc2ncc(C(=O)Nc3cccnc3)cc21	none
COc1cc(C(=O)Nc2ccc3nn(-c4ccc(F)cc4)nc3c2)cc(OC)c1OC	none
COC1CN(C2CCN(C(=O)Nc3ccc(C)c(C)c3)CC2)C12CCOCC2 (configuration not stated)	none (no result: KDM5B inhibitor)
COc1ccccc1CNC(=O)c1cc2c(s1)-c1ccccc1OC2	KDM5B inhibitor inconclusive
O=C(c1ccc(-c2ccc(N3CCCCC3)nc2)cc1)N1CCCC1	KDM5B inhibitor 28µM
CN1CCN(c2cc(=O)c3ccnc(NCc4ccccc4)c3o2)CC1	KDM5B inhibitor 39.8µM
COCc1nc2nc(-c3ccccc3)c(Nc3ccc(F)cc3)cc2n1C	KDM5B inhibitor 32µM
COc1ccc(-c2nc(C)nc3c2CCN(CC2CCCCC2)CC3)cc1	KDM5B inhibitor 28µM
COCc1nc2nc(-c3ccccc3)c(Nc3ccncc3)cc2n1C	KDM5B inhibitor inconclusive
C[C@@H](NC(=O)C[C@@H]1c2nc(-c3cccnc3)sc2C[C@@H]2[C@](C)(CO)[C@H](O)CC[C@]21C)c1ccccc1	KDM5B inhibitor 31.6µM
Cc1ccc2[nH]c(CN3CC[C@H]4NCCC[C@]4(CO)C3)cc(=O)c2c1	KDM5B inhibitor 13µM
